Values joined by “and” are separate entries in the source; they are usually repeats but may differ in a detail not shown here. Identical values can stand only once. Among all 210,000 compounds or so, about 520 (0.25%) were called active. Cut-off read from the data, not from the text of the source: active = inhibition above about 50%; inactive = the rest. For the sample, actives were picked, then their nearest neighbours and some compounds at random.

This experiment relates to Plasmodium falciparum apicoplast DNA polymerase (apPOL). Briefly: Pf-apPOL inhibitors, biochemical, fluorescence (AID 1794808). The conditions noted are these: Recombinant Pf-apPOL, molecular beacon fluorescence, 1.5 h; at 10 µM; active compounds read high.
Broadly, the inhibition is the drop in the measured response relative to a control, in per cent. Turning to `Cc1cc(C)c(S(=O)(=O)N2CCC(c3noc(-c4ccc(F)cc4)n3)CC2)c(C)c1`, the inhibition was -5.5% (inactive).
The figure for `CCCNc1cc(N2CCCC(CCC(=O)Nc3ccc4c(c3)OCCO4)C2)ncn1` (centres undefined) is -2.1% (inactive); for `CCn1ccc(C(=O)N2CCCC2c2cccc(F)c2)n1` (centres undefined) it is -3.5% (inactive).
The figure for `CC(=O)N1CCc2cc(N3CC(C(=O)Nc4cccc(F)c4)CC3=O)ccc21` (centres undefined) is -3.7% (inactive); for `CCN(CC)S(=O)(=O)c1ccc(C(=O)Nc2c3c(nn2-c2ccc(C)cc2)CSC3)cc1` it is 3.5% (inactive).
The figure for `Nc1ccc2nc(SCC(=O)NC3CC3)sc2c1` is 6.4% (inactive); for `COc1ccc(C2C=C(Nc3ccccc3)C(=O)N2c2ccccc2)c(OC)c1` (centres undefined) it is 65.6% (active).
Consider `Cc1ccc2c(c1)C(=O)C(=O)S2`, for which the inhibition was 53.9% (active).
As for `CCN1C2=C(C(=O)CCC2)C(c2cc(Br)c(O)c(OC)c2)C2=C1CCCC2=O`, the figure is 1.1% (inactive); as for `N#CC(C#N)=C1SCN(c2cccc(Cl)c2)CS1`, 66.2% (active); as for `Cc1nccn1Cc1nc(-c2ccc(F)c(Br)c2)no1`, -2.5% (inactive).
The figure for `O=[N+]([O-])c1ccc(C2SCCN2S(=O)(=O)c2ccccc2)cc1` (centres undefined) is -2.9% (inactive); for `COc1ccc(-c2cc(=O)n(CCNC(=O)Cn3cnc4ccccc4c3=O)cn2)cc1` it is -6.7% (inactive).
`COc1ccc(CNC(=O)c2cncc(OC)c2)cc1`: the inhibition was 0.2% (inactive).
The figure for `CC1CCCCC1NS(=O)(=O)c1cc(C(=O)Nc2ccc(F)c(F)c2)ccc1F` (centres undefined) is 37.3% (inactive); for `Cc1ccc(C2CC(c3ccccc3)Nc3nnnn32)cc1` (centres undefined) it is -7% (inactive); for `COC(=O)c1cc(Nc2cc(F)ccc2F)c2ccccc2n1` it is -1.7% (inactive).
As for `N/C(=N\OC(=O)CCCc1ccccc1)c1ccc(Cl)cc1`, the figure is 5.3% (inactive); as for `Cc1ccc(Cl)cc1NC(=O)C(=O)NCc1ccccn1`, 0.8% (inactive) and 0% (inactive); as for `Cc1cc(C)n(-c2ccc(C(=O)NC3CCCC3)cn2)n1`, 2% (inactive).
The figure for `CCC1CCCCN1C(=O)CSc1nc2c(c(=O)n1C)SC(C)C2` (centres undefined) is -6.3% (inactive); for `O=C(CCCC1=NS(=O)(=O)c2ccccc2N1)Nc1cccc(C(=O)O)c1` it is -7.1% (inactive); for `COc1ccccc1N1CCN(CC(=O)Nc2ncc(C)s2)C1=O` it is -2.4% (inactive).
Consider `COCCNC(=O)NCCCc1ccc(N(C)C)cc1`, for which the inhibition was -1.5% (inactive).
As for `Cc1cc(NC(=O)N2CC3CCCN3c3ccccc32)ccc1Br` (centres undefined), the figure is 0.1% (inactive); as for `CCCCOc1ccccc1/C=c1\sc2ncnn2c1=O`, 10.1% (inactive); as for `O=C(C=Cc1ccco1)NCC1COC2(CCCCC2)O1` (centres undefined), -8.3% (inactive).
For the molecule `CC(C)(C)C(O)CCNC(=O)C(=O)NCc1ccccc1` (centres undefined), the inhibition was -5.8% (inactive).
As for `Cc1ccsc1/C=C(\C(=O)NCc1cccnc1)S(=O)(=O)c1ccccc1`, the figure is 2.5% (inactive).
Turning to `CN(C)c1ccc(/C=C(\C#N)c2ccc([N+](=O)[O-])cc2)cc1Br`, the inhibition is -5.5% (inactive).
Take `COc1ccc(/C=C2/C(=O)N(c3ccccc3)N=C2C)c(OC)c1`: the inhibition is 2.6% (inactive).
As for `O=C(NCCc1ccccc1)C1CCN(S(=O)(=O)c2ccc(Br)cc2)CC1`, the figure is 98.3% (active).
The figure for `Cc1nc2c(ccc3nc(NC(=O)NCc4cccs4)sc32)s1` is -4.8% (inactive).
The figure for `Cn1c(=O)c2c(-c3ccccc3)n(-c3cccc([N+](=O)[O-])c3)cc2n(C)c1=O` is 0.3% (inactive); for `O=C(Cc1ccsc1)N1CCn2cnnc2C1` it is 0.2% (inactive); for `O=C(c1ccncc1)N1CCCC(c2nc(-c3ccc(F)cc3)n[nH]2)C1` (centres undefined) it is 10% (inactive).
Take `O=C(CSc1nnc(NC(=O)c2ccc(Cl)c(Cl)c2)s1)NCc1ccco1`: the inhibition is 0.7% (inactive).
The figure for `CC(=O)N1CCc2ccccc2C1C(=O)NCc1ccc(C)cc1` (centres undefined) is -0.9% (inactive); for `O=C1CN(C(=O)c2c(F)cccc2F)C(c2ccccc2)c2cc(F)ccc2N1` (centres undefined) it is -3.5% (inactive); for `COc1ccccc1C(=O)Oc1ccc2c(c1)OC(=Cc1cccc(OC)c1OC)C2=O` it is -1.8% (inactive).
In the case of `CNC(=O)CSc1nc2ccccc2[nH]1`, the inhibition was -7.9% (inactive).
For the molecule `Cc1cccc(NC(=O)CSc2nccn2C)c1C`, the inhibition is -4.4% (inactive).
On to `CCCOc1ccc(S(=O)(=O)NCC2CCN(S(=O)(=O)C3CC3)CC2)cc1C`, for which the inhibition is -5.5% (inactive).
As for `CC1(C(=O)O)NC(c2cc(Cl)ccc2O)C2C(=O)N(c3ccc(Cl)cc3)C(=O)C21` (centres undefined), the figure is -9.1% (inactive); as for `O=C(CSc1nnc(SCC(=O)NCCSCc2ccco2)s1)NCCSCc1ccco1`, 91.9% (active).
For `Cc1nc(-c2ccccc2F)sc1C(=O)N1CCCC1`, the inhibition is -7.4% (inactive).
The figure for `O=C(CCc1ccccc1)NCC1COC2(CCCCC2)O1` (centres undefined) is 90.3% (active); for `COc1ccc(C=C2Oc3c(ccc(O)c3CN3CCCCCC3)C2=O)cc1OC` it is -19.5% (inactive).
In the case of `O=C(COc1ccc(F)cc1)Nc1nnc(C2CC(=O)N(c3ccccc3)C2)o1` (centres undefined), the inhibition was 4.1% (inactive).
Take `COc1cc(C(=O)Nc2c3c(nn2-c2ccc(C)cc2C)CS(=O)(=O)C3)cc(OC)c1OC`: the inhibition was -2.5% (inactive).
The figure for `CCC(=O)N1CCC(COc2ccccc2C(=O)N2CCCCC2)CC1` is -0.7% (inactive).
As for `COc1cccc2sc(=NC(=O)c3cccc(F)c3)n(C)c12`, the figure is 2.7% (inactive); as for `Cc1ccc(S(=O)(=O)NC(=O)NCCSCc2ccco2)cc1`, 25.5% (inactive) and 3.2% (inactive).
For the molecule `CCOc1nn(-c2nc(-c3ccccc3)cc(C(F)(F)F)n2)cc1[N+](=O)[O-]`, the inhibition was 1.6% (inactive).
As for `Cc1cccc(OCCNC(=O)CSc2ccc(C(F)(F)F)cc2[N+](=O)[O-])c1`, the figure is -4.3% (inactive); as for `O=C(c1ccc([N+](=O)[O-])cc1)N1CCN(c2cccc(Cl)c2)CC1`, -2.7% (inactive).
As for `CCn1c(-c2cc(NC(=O)c3ccncc3)n[nH]2)cc2ccccc21`, the inhibition is -0.8% (inactive).
The figure for `O=C(c1ccoc1)N1CCCCC1CCN1CCOCC1` (centres undefined) is -2% (inactive); for `Cc1ccc(-n2cc(C(=O)N3CCCCC3)nn2)cc1C` it is -2.2% (inactive); for `O=C(NCCC1=CCCCC1)C(=O)NCC(c1ccc2c(c1)OCO2)N1CCOCC1` (centres undefined) it is -1.8% (inactive).
The figure for `Cc1cccc(N2CCN(C(=O)c3ccc(F)cc3)C(C)C2=O)c1` (centres undefined) is 0.4% (inactive); for `O=C(Nc1ccc(-c2nc3ccccc3[nH]2)cc1)c1cccc(F)c1` it is -15.5% (inactive).
As for `O=C(Nc1cccs1)N1CCN(c2ccc(-c3ccco3)nn2)CC1`, the figure is 64.3% (active); as for `Cc1nc(-c2ccncc2)nc2c1CC(=O)N2C1CCCC1`, -7.5% (inactive).

Values taken from PubChem BioAssay AID1794808 (University of Kansas High Throughput Screening Laboratory, 2022).
